Experiment [1] is described as follows: compounds binding Alexa647 anti-His antibody – biochemical, small-molecule microarray, 635 nm fluorescence, artefact control for SMM control protein annotation, primary screen (AID 1128).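 Further: score merges feature fluorescence with signal-to-noise for each printed compound spot.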 The settings on record: higher = more signal.
Experiment [2] concerns Human papillomavirus type 1a E7 protein (residues 1-88). Put plainly: HPV1a E7 small-molecule binders, primary screen, biochemical, small-molecule microarray, residues 1-88, 635 nm (AID 1129). Particulars: small-molecule microarray binding, fluorescence 635 nm; higher = more signal.
Experiment [3] has as its target Focal adhesion kinase 1 (Homo sapiens) (UniProt Q05397). Briefly: PTK2 protein binding on printed compound slides – biochemical, small-molecule microarray, 635/667 nm fluorescence, BSA, DTT, primary screen (AID 1130).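 Further: composite of spot emission at 667 nm and signal to noise over triplicate slides.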 Particulars: 635 nm fluorescence, higher = more signal.
The test system of experiment [4] is Fibrinogen (Alexa647-labelled). Put plainly: Alexa647-fibrinogen binding to printed small molecules – biochemical, small-molecule microarray, 635/667 nm fluorescence, artefact control for SMM control-protein annotation, profiling panel (AID 1131).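 Further: z-score merges 667 nm fluorescence with per-spot signal-to-noise over triplicate slides.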 Particulars: fibrinogen-A647 binding fluorescence, higher = more signal.
The target in experiment [5] is Follistatin (Homo sapiens) (UniProt P19883). Briefly: FST protein binding to printed compounds – biochemical, small-molecule microarray, 635/667 nm fluorescence, primary screen (AID 1132). Particulars: 635 nm fluorescence, higher = more signal.
Experiment [6] has as its target Fibroblast growth factor 2 (Homo sapiens) (UniProt P09038). Briefly: basic fibroblast growth factor binding to printed compounds – biochemical, small-molecule microarray, 635/667 nm fluorescence, primary screen (AID 1133). The settings on record: FGF2, fluorescence 635/667, higher = more signal.
Experiment [7] is described as follows: JC-1 mitochondrial potential readout, lung cancer cells – cell-based, A549, JC-1 fluorescence, basal, 24 h, 100 nL, profiling panel (AID 1138).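 Further: A549 lung adenocarcinoma cells under basal conditions with no added stimulus; test concentration not given here.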 Particulars: higher = more signal.
The subject of a further experiment is Lefty1. Put plainly: Lefty1 protein binding to printed compounds – biochemical, small-molecule microarray, 635/667 nm fluorescence, primary screen (AID 1139). Particulars: fluorescence 635/667, higher = more signal.
Experiment [8] concerns wheat germ agglutinin (Triticum aestivum), Alexa647-labelled. Put plainly: Alexa647-WGA lectin binding to printed small molecules – biochemical, small-molecule microarray, 635/667 nm fluorescence, artefact control for SMM control-protein annotation, profiling panel (AID 1140).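 Further: score merges 667 nm feature emission with signal to noise over triplicate slides.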 The settings on record: WGA-A647 binding, 635 nm fluorescence, higher = more signal.
Experiment [9] concerns the target Luciferin 4-monooxygenase (Photinus pyralis) (UniProt P08659). Briefly: inhibition of purified Photinus pyralis luciferase – biochemical, luminescence, purified enzyme, 2006 set, primary screen (AID 1141).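 Further: cell-free assay with purified firefly luciferase at 100 ng per well in PBS; test concentration not given here.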 Particulars: purified firefly luciferase, SteadyGlo luminescence, 30 min; higher = more signal, called active from +8 up or from −8 down.
Experiment [10] concerns Wnt5a (protein binding on small-molecule microarray). Put plainly: small molecules binding Wnt5a protein – biophysical, small-molecule microarray, 635/667 nm fluorescence, primary screen (AID 1142).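 Further: fluorescence read at 667 nm with signal to noise per printed feature.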 Particulars: 635 nm fluorescence, higher = more signal.
A short description of experiment [11]: ATP-based viability of Huh7 replicon cells – cell-based, CellTiter-Glo luminescence, basal, 48 h, cytotoxicity control for HCV replication inhibitor project, primary screen (AID 1143).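 Further: Huh7 hepatoma cells carrying a hepatitis C replication reporter with no stimulus; test concentration not given here.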 Particulars: higher = more signal, called active from +8 up or from −8 down.
Experiment [12] can be described thus: Pseudomonas biofilm growth suppression – PAO1 strain, BacTiter-Glo luminescence, LB-PBS, primary screen (AID 1144). Particulars: P. aeruginosa PAO1 biofilm, 12 h, higher = more signal.
Experiment [13] can be described thus: basal CRE-LacZ reporter activity in PC12 – cell-based, unstimulated, primary screen (AID 1145). The settings on record: no forskolin, luminescence, 4.5 h, higher = more signal, called active from +8 up or from −8 down.
A short description of experiment [14]: forskolin-driven CRE-LacZ activity in PC12 – cell-based, CRE-LacZ reporter, forskolin-stimulated, primary screen (AID 1146).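 Further: PC12 cells with 6xCRE LacZ reporter stimulated by forskolin 10 µM; beta-galactosidase reporter signal reflecting CREB driven transcription.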 The settings on record: luminescence, 4.5 h, higher = more signal, called active from +8 up or from −8 down.
For experiment [15], the target named is Streptavidin (Streptomyces avidinii) (UniProt P22629). Put plainly: compounds binding control protein streptavidin – biophysical, small-molecule microarray, 635/667 nm fluorescence, artefact control for SMM compound annotation, primary screen (AID 1147).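 Further: signal reflects streptavidin binding to arrayed compounds as a control protein.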 The settings on record: higher = more signal.
Experiment [16] can be described thus: probe aInhba binding on compound microarray – biochemical, small-molecule microarray, 635/667 nm fluorescence, primary screen (AID 1148).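 Further: score merges 667nm spot fluorescence with signal-to-noise for antibody binding to printed compounds.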 Particulars: higher = more signal.
For experiment [17], the target named is Torsin-1A (Homo sapiens) (UniProt O14656). Put plainly: TOR1A wild-type binding on microarray – cell lysate, small-molecule microarray, lysate, 635/667 nm, primary screen (AID 1149). Particulars: COS7 hTOR1A-WT lysate, 635 nm fluorescence, higher = more signal.
Experiment [18] shares this target. Put plainly: torsin A mutant lysate binding on microarrays – cell lysate, small-molecule microarray, COS7 lysate, 635/667 nm fluorescence, primary screen (AID 1150).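 Further: score pools 667 nm emission and signal to noise measuring lysate protein binding.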 The settings on record: COS7 hTOR1A mutant lysate, 635 nm fluorescence, higher = more signal.
The test system of experiment [19] is Sonic hedgehog protein (Shh). Briefly: Sonic hedgehog microarray binding compounds – biochemical, small-molecule microarray, 635/667 nm fluorescence, primary screen (AID 1151).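 Further: Shh protein binding to compounds spotted on small-molecule microarray slides; score combines spot fluorescence intensity with signal-to-noise across triplicate slides.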 The settings on record: 635 nm fluorescence, higher = more signal.

Calls of active or inactive are those of the source. Unless noted, how the calls were made is not given here.

Chain of Luciferin 4-monooxygenase (Photinus pyralis) (P08659 whole entry, looked up): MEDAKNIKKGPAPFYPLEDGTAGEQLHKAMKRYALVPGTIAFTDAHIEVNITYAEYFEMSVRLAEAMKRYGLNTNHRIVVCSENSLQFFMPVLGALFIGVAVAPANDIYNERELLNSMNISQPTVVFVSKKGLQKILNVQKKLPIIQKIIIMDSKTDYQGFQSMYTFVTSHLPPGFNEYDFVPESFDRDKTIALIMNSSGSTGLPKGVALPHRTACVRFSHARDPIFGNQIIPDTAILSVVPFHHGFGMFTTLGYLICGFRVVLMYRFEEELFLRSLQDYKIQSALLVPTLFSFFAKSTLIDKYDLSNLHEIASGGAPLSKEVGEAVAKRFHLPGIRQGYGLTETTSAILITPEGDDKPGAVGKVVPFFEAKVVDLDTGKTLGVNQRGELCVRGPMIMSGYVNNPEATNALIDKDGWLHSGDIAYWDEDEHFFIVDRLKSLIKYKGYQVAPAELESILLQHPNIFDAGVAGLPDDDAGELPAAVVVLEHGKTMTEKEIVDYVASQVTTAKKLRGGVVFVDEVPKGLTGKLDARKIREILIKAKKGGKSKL
Chain of Fibroblast growth factor 2 (Homo sapiens) (P09038 whole entry, looked up): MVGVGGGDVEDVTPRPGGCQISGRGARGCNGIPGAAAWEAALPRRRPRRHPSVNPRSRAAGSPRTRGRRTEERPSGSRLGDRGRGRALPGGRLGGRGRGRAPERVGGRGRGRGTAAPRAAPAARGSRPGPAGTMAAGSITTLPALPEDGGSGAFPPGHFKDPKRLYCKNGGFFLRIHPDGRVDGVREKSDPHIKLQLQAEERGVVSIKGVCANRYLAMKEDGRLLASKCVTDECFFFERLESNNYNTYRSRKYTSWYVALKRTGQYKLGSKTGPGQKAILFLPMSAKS
Chain of Focal adhesion kinase 1 (Homo sapiens) (Q05397 whole entry, looked up): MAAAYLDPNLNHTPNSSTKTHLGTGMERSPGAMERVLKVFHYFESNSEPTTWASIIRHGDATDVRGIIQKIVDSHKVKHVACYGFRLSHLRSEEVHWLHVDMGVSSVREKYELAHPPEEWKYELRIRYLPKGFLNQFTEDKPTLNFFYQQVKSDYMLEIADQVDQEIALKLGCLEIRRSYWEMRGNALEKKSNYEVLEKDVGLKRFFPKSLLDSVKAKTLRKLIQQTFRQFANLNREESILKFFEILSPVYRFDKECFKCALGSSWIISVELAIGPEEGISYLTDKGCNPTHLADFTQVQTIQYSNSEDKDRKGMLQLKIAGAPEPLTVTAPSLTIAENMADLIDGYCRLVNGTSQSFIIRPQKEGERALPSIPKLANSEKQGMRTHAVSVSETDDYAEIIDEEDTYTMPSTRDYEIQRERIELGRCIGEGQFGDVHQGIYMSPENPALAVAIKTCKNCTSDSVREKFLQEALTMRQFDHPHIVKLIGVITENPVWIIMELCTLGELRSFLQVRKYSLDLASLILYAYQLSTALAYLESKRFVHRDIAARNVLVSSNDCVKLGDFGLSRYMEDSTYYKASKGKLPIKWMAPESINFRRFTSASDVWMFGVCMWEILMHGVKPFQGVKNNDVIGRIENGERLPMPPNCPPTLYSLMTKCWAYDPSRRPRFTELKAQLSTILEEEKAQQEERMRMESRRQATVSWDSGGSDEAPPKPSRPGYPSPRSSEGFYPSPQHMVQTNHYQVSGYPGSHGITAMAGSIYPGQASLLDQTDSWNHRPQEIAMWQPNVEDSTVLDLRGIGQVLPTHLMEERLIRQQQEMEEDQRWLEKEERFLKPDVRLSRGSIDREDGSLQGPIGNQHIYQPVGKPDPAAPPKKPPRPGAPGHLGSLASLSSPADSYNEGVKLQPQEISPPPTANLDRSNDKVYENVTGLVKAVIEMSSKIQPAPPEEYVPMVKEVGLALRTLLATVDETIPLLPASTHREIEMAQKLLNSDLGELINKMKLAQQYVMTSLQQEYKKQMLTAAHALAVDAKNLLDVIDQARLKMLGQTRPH
Chain of Streptavidin (Streptomyces avidinii) (P22629 whole entry, looked up): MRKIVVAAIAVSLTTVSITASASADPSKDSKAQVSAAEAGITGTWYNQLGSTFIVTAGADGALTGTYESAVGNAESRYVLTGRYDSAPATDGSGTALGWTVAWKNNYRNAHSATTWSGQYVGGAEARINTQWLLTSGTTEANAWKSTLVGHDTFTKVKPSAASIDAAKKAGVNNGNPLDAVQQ
Chain of Torsin-1A (Homo sapiens) (O14656 whole entry, looked up): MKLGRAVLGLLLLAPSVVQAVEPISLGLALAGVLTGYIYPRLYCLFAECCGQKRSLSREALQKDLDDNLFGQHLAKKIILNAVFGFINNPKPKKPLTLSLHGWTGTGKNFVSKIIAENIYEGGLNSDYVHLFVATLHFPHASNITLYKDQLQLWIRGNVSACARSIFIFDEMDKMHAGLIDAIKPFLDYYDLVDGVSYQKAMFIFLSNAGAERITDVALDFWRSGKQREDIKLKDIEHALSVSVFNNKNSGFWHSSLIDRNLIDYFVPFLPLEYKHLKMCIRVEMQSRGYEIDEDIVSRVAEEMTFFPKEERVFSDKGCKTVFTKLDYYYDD
Chain of Follistatin (Homo sapiens) (P19883 whole entry, looked up): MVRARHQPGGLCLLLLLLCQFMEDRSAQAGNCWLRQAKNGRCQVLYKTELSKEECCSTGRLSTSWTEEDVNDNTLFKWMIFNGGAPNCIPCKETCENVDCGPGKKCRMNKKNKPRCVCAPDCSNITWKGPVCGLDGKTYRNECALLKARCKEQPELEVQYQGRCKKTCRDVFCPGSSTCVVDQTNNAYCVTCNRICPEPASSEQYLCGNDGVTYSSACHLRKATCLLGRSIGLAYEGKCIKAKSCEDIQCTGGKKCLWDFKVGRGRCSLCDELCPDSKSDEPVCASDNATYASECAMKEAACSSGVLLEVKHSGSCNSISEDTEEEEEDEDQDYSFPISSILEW

Take `COCCOC(=O)N1C(=O)[C@@]2(c3cc(C#CC4(O)CCCCCC4)ccc31)[C@H](C(=O)N1CCN(c3ncccn3)CC1)[C@H]1C(=O)O[C@H](c3ccccc3)[C@H](c3ccccc3)N1[C@@H]2c1ccc(OCCO)cc1`: the composite z-score in experiment [1] is 2.08; in experiment [2], 1.2; in experiment [3] it was 0.289; in [4] it was 0.889; in experiment [5], 1.29; in [6], 1.35. For the same compound, the composite z-score was determined as 0.637 in the experiment with Lefty1; 1.09 in experiment [8]; 0.495 in [10]; 0.436 in [15]; 0.303 in experiment [16]; 0.227 with Torsin-1A (Homo sapiens) [17]. Also, the composite z-score with Torsin-1A (Homo sapiens) [18] is 0.425; in [19], 1.17. In addition, the z-score was -1.34 in [7]; -2.19 (inactive) in experiment [9]; -3.05 (inactive) in [11]; 0.905 (inactive) in experiment [12]; -0.878 (inactive) in [13]; -0.249 (inactive) in [14].

Regarding `CC(C)(C)OC(=O)CC[C@]1(C(N)=O)COC(c2ccc(OCCCO)cc2)=N1`, the composite z-score in [1] was 1.3; in experiment [2], 0.804; in experiment [3], -0.0765; in experiment [4], 0.29; in [5] it was 1.1; in [6], 1.13. For the same compound, the composite z-score with Lefty1 was -1.08; in experiment [8], 0.43; in experiment [10] it was 0.681; in [15] it was 0.248; in experiment [16], 0.923; with Torsin-1A (Homo sapiens) [17], 0.833. Also, the composite z-score in the experiment with Torsin-1A (Homo sapiens) [18] is 0.493; in experiment [19], -0.769. The z-score was -0.437 in experiment [7]; -0.0436 (inactive) in experiment [9]; 0.0853 (inactive) in [11]; 0.361 (inactive) in experiment [12]; -0.585 (inactive) in experiment [13]; -0.438 (inactive) in [14].

For `CCOC(=O)NN=C1C[C@@H](O)[C@@H](O)[C@@H]2[C@@H]3C(=O)N(C4CCCCC4)C(=O)[C@@H]3CC[C@@H]12`, the composite z-score was 0.327 in experiment [1]; -0.18 in [2]; 0.287 in [3]; 0.5 in [4]; 0.267 in [5]; 0.365 in experiment [6]. In addition, the composite z-score in the experiment on Lefty1 is 0.319; in [8], 0.0034; in experiment [10] it was 0.133; in experiment [15], 0.132; in [16] it was -0.0987; with Torsin-1A (Homo sapiens) [17] it was 0.597. In addition, the composite z-score with Torsin-1A (Homo sapiens) [18] turned out to be 0.726; in experiment [19] it was 0.0717. The z-score in experiment [7] was 0.497; in [9] it was -0.182 (inactive); in [11], 0.392 (inactive); in experiment [12], 0.471 (inactive); in experiment [13] it was 0.16 (inactive); in experiment [14], 0.366 (inactive).

For the compound `CC(C)=CCCC(C)=CCON=C1[C@H]2CCn3c(=O)n(C)c(=O)n3[C@H]2[C@H](O)[C@@H]2O[C@H]12`, the composite z-score in experiment [1] was 0.957; in experiment [2] it was 0.968; in [3], -0.236; in [4] it was 0.674; in experiment [5], 0.865; in experiment [6], 0.896. Moreover, the composite z-score in the experiment with Lefty1 was 1.37; in experiment [8] it was 0.115; in experiment [10], 0.287; in experiment [15] it was 0.203; in [16], -0.12; with Torsin-1A (Homo sapiens) [17] it was 1.15. Also, the composite z-score with Torsin-1A (Homo sapiens) [18] worked out at 0.898; in [19] it was 1.98. Moreover, the z-score is 0.637 in experiment [7]; -0.284 (inactive) in experiment [9]; 0.583 (inactive) in experiment [11]; 1.13 (inactive) in experiment [12]; 0.519 (inactive) in [13]; -0.0697 (inactive) in experiment [14].

On to `C[C@@H](c1ccccc1)N1C(=O)[C@H]2[C@H]3[C@H](O)[C@H](O)CC(=NOC[C@@H](O)COCc4ccco4)[C@@H]3CC[C@H]2C1=O`, for which the composite z-score in [1] is -0.623; in experiment [2] it was -0.604; in experiment [3], 0.126; in [4], 0.448; in experiment [5], -0.761; in experiment [6] it was -0.728. The composite z-score was -0.809 in the experiment with Lefty1; 0.112 in experiment [8]; -0.253 in [10]; -0.485 in [15]; -0.176 in [16]; -0.304 with Torsin-1A (Homo sapiens) [17]. For the same compound, the composite z-score is -0.294 with Torsin-1A (Homo sapiens) [18] and -0.494 in [19]. For the same compound, the z-score is -0.62 in experiment [7]; 0.558 (inactive) in experiment [9]; 0.333 (inactive) in experiment [11]; -0.0196 (inactive) in experiment [12]; -0.292 (inactive) in experiment [13]; 0.236 (inactive) in experiment [14].

For the origin of these results see PubChem BioAssay.
